The record followed here is PubChem BioAssay (NCI).

About 83,000 compounds went through this panel and 20% of them were active in at least one assay; those are over-represented in the sample as a whole.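 For each line, cells grew in 96-well plates with the test compound present at a single concentration for 48 hours.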 A number with no mark means an inactive call. Active and inactive are the calls of the source.

The experiment has as its system SN12C renal. Description: NCI-60 one-dose screen, 48 h (100 = growth as untreated, 0 = no growth, -100 = all killed). The note with it: 10 µM unless noted. Here is the method: Growth inhibition of the SN12C human tumor cell line is measured as a screen for anti-cancer activity. Cells are grown in 96 well plates and exposed to the test compound for 48 hours. Compounds are tested at a single concentration, which is 10^-5 M for most compounds. The reported endpoint is percent growth (GI% or GIPRCNT), where numbers from 0 - 100% represent growth inhibition, and numbers from -100% - 0 represent cell death. For example, a value of 40 represents 60% growth inhibition. A value of 0 means no net growth occurred over the course of the experiment. A value of -40 indicates 40% of cells at the beginning of the experiment died by the end of the experiment. A value of -100 means all cells are dead at the end of the experiment.
NCI-60 Human Tumor Cell Lines Screen was performed using the standard one-dose NCI protocol, which is described in more detail at https://dtp.cancer.gov/discovery_development/nci-60/default.htm.
Compounds with GIPRCNT values below 10 were considered active. Activity score was based on GIPRCNT using the following formula: […]
Score is 0 for GIPRCNT values of 100 or above, 50 for GIPRCNT values of 0, and 100 for GIPRCNT values of -100.
With `COc1cc2nc(N3CCCC3)nc(NCCc3ccccc3)c2cc1OC`, the growth is 75.9%. As for `NC(=O)c1cc(Cl)ccc1NC(=O)/C=C/c1ccccc1`, the growth is 49%. As for `COc1ccc(-c2nc3ccc(-c4nc5ccc(N6CCN(c7ccncc7)CC6)cc5[nH]4)cc3[nH]2)cc1OC`, the figure is 45.2%. For `Nc1n[nH]c2cc(F)c([C@@H]3Nc4ccc5[nH]ncc5c4[C@H]4C5CCC(C5)[C@@H]34)cc12` (stereo not given in full), the growth is 33.5%. For `CCOC(=O)c1c(CN2CCN(C)CC2)nc2ccc(Cl)cc2c1-c1ccccc1`, the growth is 92.8%. `COc1ccc(C(=O)c2sc3nc4c(c(-c5cccnc5)c3c2N)CCCC4)cc1OC`: the growth is 69.8%. Turning to `Cc1cc2nc3[nH]c4ccccc4c3nc2cc1C`, the growth was 83.4%. As to `CSc1nc(NCc2ccccc2)c(C#N)c(-c2cccc([N+](=O)[O-])c2)n1`, the growth was 93.2%. Consider `COc1ccc(Nc2c3c4c(cccc4[nH]c2=O)C(=O)c2ccccc2-3)cc1`, for which the growth was 40%. As for `O=C1NC(=O)C(c2ccc(Cl)cc2Cl)N1` (stereo not given), the growth is 104%.

`COc1ccc(-c2cc(-c3ccc(Nc4ccnc5cc(Cl)ccc45)cc3)nc(N3CCOCC3)n2)cc1`: the growth is 49.2%. Take `FC(F)(F)c1ccc(-c2cn3nc(-c4c[nH]c5ccc(Br)cc45)sc3n2)cc1`: the growth is 93.9%. The value for `CCOC(=O)c1cc(C(=O)c2ccc(O)c(O)c2)n2ccc(-c3ccn4c(C(=O)c5ccc(O)c(O)c5)cc(C(=O)OCC)c4c3)cc12` was 94.7%.

For the compound `O=C1OC(c2ccccc2)C(O)=C1c1ccccc1` (stereo not given), the growth was 98.9%.

As to `Clc1ccc2c(NCCCCNc3nc(N4CCCCC4)nc4ccccc34)ccnc2c1`, the growth is 20.3%. Take `O=C1Nc2c(ccc(Cl)c2Cl)/C1=C\c1ccc(C(F)(F)F)cc1`: the growth is 79.7%. The value for `Cc1cc(C)nc(SC2=C(Nc3cccc(Cl)c3C)C(=O)N(Cc3ccccc3)C2=O)n1` was 70.1% [30 µM]; that for `Nc1ccc(S(=O)(=O)O)c2ccc(N=Nc3ccc(N=Nc4ccc(S(=O)(=O)O)cc4)c4ccccc34)c(O)c12` was 98.1%. With `CC(C)n1c(/C=C/[C@@H](O)C[C@@H](O)CC(=O)O)c(-c2ccc(F)cc2)c2ccccc21`, the growth was 36.4%. For `O=C(Nc1ccccc1Cl)c1ccc(NC2=C(Cl)C(=O)N(C3CCCCC3)C2=O)cc1`, the growth was 97.6% [30 µM].

On to `COc1ccc(/C=C(\C#N)C(=O)Nc2cccc(Nc3nc(SC)nc(-c4cccc([N+](=O)[O-])c4)c3C#N)c2)cc1OC`, for which the growth was 96.5%. With `CC(=O)Oc1ccc(Cl)cc1CN(C(C)=O)C1CCCCC1`, the growth was 97.3%.

On to `c1csc(C2=NN3C(C2)c2ccccc2OC3c2ccncc2)c1` (stereo not given), for which the growth was 89.9%. `COc1ccc(N=Nc2nccs2)c(O)c1`: the growth is 50.3%.

Consider `CN(C)C(=S)N=Nc1c(O)[nH]c2ccccc12`, for which the growth is 25.1%. As to `N#C/C(=C\c1ccc(-c2cc(C(F)(F)F)ccc2Cl)o1)c1nc(-c2ccco2)cs1`, the growth was 99%.

With `C=CCSSc1ncnc2c1ncn2C1OC(CO)C(O)C1O` (stereo not given), the growth is 76.2%. As for `N#Cc1c(-c2ccc(Cl)cc2)nc(N/N=C/c2cccc(Br)c2)nc1N1CCOCC1`, the growth was 91.4%. In the case of `O=C(N=Nc1c(O)[nH]c2ccc(Br)cc12)c1cc(-c2ccccc2)on1`, the growth is 100%. In the case of `C=C(C)C1CC(O)C2(C)CCCC3C2C1CC(C)C3(C)CC/C(C)=C/C(O)C1CCC(=O)c2c(OC)cc(OC)cc21` (stereo not given), the growth was 59.2%.

With `Cc1nn(-c2cc(=O)[nH]c3ccccc23)c(N)c1C#N`, the growth is 101%. With `CCOC(=O)c1c(C)oc2ncnc(N3CCN(C(=O)COc4ccc(SC)cc4)CC3)c12`, the growth was 94.9%.

`COc1ccc2cc(-c3nn(-c4ccc(C(=O)O)cc4)cc3CO)ccc2c1`: the growth is 106%. For the compound `CCC(=O)c1ccc(Cl)s1`, the growth is 101%. Consider `O=Nc1c(O)c(Cl)cc2ccccc12`, for which the growth is 82.6%. As to `COc1ccc(-c2cc(=O)c3c(OC)c4ccoc4cc3o2)cc1`, the growth is 93.8%. `Nc1ccc(-c2cc3c(Nc4ccc(Oc5cccc(C(F)(F)F)c5)c(Cl)c4)ncnc3s2)cc1`: the growth is 57.3%. Consider `Cc1cc(N[C@@H]2CCC[C@H](Nc3ccnc4cc(Cl)ccc34)C2)nc(N2CCCCCC2)n1`, for which the growth was -74.8% (active). As for `CC(O)CN(CC(C)O)c1ccc2c(c1)Cc1cc([N+](=O)[O-])ccc1-2` (stereo not given), the growth is 99.6%. With `FC(F)(F)c1[nH]ncc1-c1nc2ccc3n[nH]c(C#Cc4cccnc4)c3c2c2c1CCCC2`, the growth is 37.9%.
